# Results filed as inconclusive are left out. Calls of active or inactive are those of the source. Calls follow the shape of the dose curve; as a rule, active = well fitted inhibition curve with a large enough effect; inconclusive = small, poorly fitted or top-dose-only effect; inactive = flat fitted curve, though single readings scatter.
# Tested on: MKL-2
# Test: qHTS assay to identify novel small-molecules to repurpose for Merkel cell carcinoma treatment (AID 1296009); also: nearly all actives have a fitted effect of over 60% in size
# Details: MCC and control cell lines, CellTiter-Glo viability, 72 h; series mostly up to 46 µM; activity change, negative = cytotoxicity: at the top concentration
# Method in brief: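 72 hr, 37 degree celsius; NPC 8-pt / MIPE 11-pt dose response; compound pinned in DMSO; CellTiter-Glo, 10 min RT, luminescence; normalized to no-cell and DMSO controls.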
# % is scaled to controls: 0 for no effect and ±100 for the full control effect; potency is read from the fitted curve at half-maximal effect.
SMILES,Potency,"activity change, negative = cytotoxicity"
CC(C)c1cnn2c(NCc3ccccc3)cc(N[C@@H](CO)[C@H](O)CO)nc12,1.05 µM (active),
CCOC(=O)C1=C(C)NC2=C(C(=O)CC(C)(C)C2)C1c1ccc(-c2ccccc2)cc1 (centres undefined),2.35 µM (active),
CN1CCN(Cc2ccc(NC(=O)Nc3ccc(Oc4cc(NC(=O)C5CC5)ncn4)cc3)cc2C(F)(F)F)CC1,0.264 µM (active),
CC[C@@H]1C(=O)N(C)c2cnc(Nc3ccc(C(=O)NC4CCN(C)CC4)cc3OC)nc2N1C1CCCC1,3.32 µM (active),
CNC(=O)c1cc(Oc2ccc(NC(=O)Nc3cc(C(C)(C)C)nn3-c3ccc4ncccc4c3)c(F)c2)ccn1,,-7.73% (inactive)
Cc1ccc2nc(NC(=O)CSc3nc4c(c(=O)n3-c3ccccc3)SCC4)sc2c1,,-21.9% (inactive)
O=C(CCCCCCNC(=O)c1cnc(N(c2ccccc2)c2ccccc2)nc1)NO,5.9 µM (active),
CC[C@H](CO)Nc1nc(NCc2ccccc2)c2ncn(C(C)C)c2n1,,-6.67% (inactive)
CNC(=O)c1ccccc1Nc1nc(Nc2ccc(N3CCOCC3)cc2OC)ncc1Cl,,-11.5% (inactive)
CC(C)c1noc(N2CCC(COc3ccc(-c4ccc(S(C)(=O)=O)cc4)nc3)CC2)n1,,-13.8% (inactive)
CCCCc1nc2cc(C=CC(=O)NO)ccc2n1CCN(CC)CC,0.526 µM (active),
Cc1cccc(C=NNc2cc(N3CCOCC3)nc(OCCc3ccccn3)n2)c1,16.6 µM (active),
Cn1c(=O)n(-c2ccc(C(C)(C)C#N)cc2)c2c3cc(-c4cnc5ccccc5c4)ccc3ncc21,,-20.6% (inactive)
Cn1c2cc(S(C)=O)sc2c2cnn(Cc3cccc(N)c3)c(=O)c21 (centres undefined),,20.1% (inactive)

# From PubChem BioAssay (NCATS)
